# A number with no mark means an inactive call.
# Columns and labels:
# Assay in all cases: log2 ratio of Biotin-Ahx-Ub-VS probe labelling (fragment/DMSO); higher = less target engagement (more negative = stronger competition), active = hit call of the paper (q ≤ 0.05, log2 ratio ≤ -1)
# Conditions in all cases: compound concentration: 200 uM; treatment time: 3 h
# [1] = target: T1, OTUD6B (UniProt Q8N6M0)
# T1 sequence (whole entry): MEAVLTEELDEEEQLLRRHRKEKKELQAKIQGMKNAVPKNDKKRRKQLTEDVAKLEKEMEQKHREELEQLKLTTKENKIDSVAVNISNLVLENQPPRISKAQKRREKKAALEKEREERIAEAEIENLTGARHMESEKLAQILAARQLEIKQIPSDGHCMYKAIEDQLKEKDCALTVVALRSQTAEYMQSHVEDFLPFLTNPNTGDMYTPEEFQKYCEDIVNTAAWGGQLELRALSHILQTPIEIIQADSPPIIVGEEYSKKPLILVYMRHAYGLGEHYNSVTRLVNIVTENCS
# Procedure, shortened: (§1)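 HEK293T lysate (495 µg per sample, in Tris/CHAPS/IGEPAL buffer with protease inhibitors) was exposed in triplicate for 3 h to fragment at 200 µM or to vehicle, then to Biotin-Ahx-Ub-VS at 0.5 µM final for 1 h. Labelled DUBs were enriched on NeutrAvidin, digested with LysC and trypsin, and analysed by diaPASEF LC-MS/MS. Spectronaut label-free quantities were normalised to the global median, and values are average log2 ratios of fragment over vehicle from an unpaired t-test. Only proteins with ≥2 unique peptides were used.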
# [2] = target: T2, OTUD7B (UniProt Q6GQQ9)
# T2 sequence (whole entry): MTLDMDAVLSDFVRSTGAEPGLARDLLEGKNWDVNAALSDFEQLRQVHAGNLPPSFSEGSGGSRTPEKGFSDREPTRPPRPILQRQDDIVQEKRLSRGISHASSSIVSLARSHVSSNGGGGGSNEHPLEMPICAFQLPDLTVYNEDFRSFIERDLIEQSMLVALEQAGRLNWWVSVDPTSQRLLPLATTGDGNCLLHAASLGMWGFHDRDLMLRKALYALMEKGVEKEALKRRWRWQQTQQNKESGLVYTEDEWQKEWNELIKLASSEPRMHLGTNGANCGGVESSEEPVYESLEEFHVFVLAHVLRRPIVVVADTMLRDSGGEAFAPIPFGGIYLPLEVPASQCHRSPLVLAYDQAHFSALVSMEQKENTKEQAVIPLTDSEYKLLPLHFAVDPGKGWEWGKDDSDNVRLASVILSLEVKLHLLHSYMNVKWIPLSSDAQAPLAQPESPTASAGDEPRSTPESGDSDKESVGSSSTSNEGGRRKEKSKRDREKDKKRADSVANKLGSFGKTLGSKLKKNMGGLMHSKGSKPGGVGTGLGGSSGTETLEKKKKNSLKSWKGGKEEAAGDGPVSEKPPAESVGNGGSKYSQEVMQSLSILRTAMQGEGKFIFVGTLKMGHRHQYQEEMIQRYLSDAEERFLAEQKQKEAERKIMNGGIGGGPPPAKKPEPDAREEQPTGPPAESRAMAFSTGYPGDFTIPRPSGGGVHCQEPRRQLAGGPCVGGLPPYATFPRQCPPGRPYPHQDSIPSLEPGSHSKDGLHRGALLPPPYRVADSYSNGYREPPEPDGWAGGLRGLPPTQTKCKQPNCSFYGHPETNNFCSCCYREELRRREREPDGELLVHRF
# Procedure, shortened: as §1
# [3] = target: PRPF8 (UniProt Q6P2Q9)
# Procedure, shortened: as §1
# [4] = target: T3, PSMD7 (UniProt P51665)
# T3 sequence (whole entry): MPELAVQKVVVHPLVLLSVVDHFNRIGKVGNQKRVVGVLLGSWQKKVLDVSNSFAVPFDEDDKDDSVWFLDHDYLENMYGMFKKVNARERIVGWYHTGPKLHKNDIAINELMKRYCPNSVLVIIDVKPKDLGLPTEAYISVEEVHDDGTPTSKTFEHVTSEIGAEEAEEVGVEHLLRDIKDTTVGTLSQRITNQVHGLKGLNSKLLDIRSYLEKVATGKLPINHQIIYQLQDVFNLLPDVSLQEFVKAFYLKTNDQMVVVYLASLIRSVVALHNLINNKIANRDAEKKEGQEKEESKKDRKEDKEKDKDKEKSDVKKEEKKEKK
# Procedure, shortened: as §1
# [5] = target: UCHL1 (UniProt P09936)
# Sequence of UCHL1 (P09936 whole entry, looked up): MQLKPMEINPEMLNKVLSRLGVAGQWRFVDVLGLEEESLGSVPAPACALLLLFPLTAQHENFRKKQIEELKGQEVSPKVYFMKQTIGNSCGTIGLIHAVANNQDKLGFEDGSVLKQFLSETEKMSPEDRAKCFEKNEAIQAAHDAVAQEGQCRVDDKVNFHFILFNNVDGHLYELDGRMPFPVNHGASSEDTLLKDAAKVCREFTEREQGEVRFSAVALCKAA
# Procedure, shortened: as §1
# [6] = target: T4, UCHL3 (UniProt P15374)
# T4 sequence (whole entry): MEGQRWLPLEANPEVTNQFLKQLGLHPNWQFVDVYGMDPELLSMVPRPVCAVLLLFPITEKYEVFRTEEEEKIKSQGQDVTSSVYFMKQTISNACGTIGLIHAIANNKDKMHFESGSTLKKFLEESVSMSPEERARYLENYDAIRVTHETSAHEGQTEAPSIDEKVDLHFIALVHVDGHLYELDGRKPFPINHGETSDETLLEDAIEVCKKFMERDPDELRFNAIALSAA
# Procedure, shortened: as §1
# [7] = target: T5, UCHL5 (UniProt Q9Y5K5)
# T5 sequence (whole entry): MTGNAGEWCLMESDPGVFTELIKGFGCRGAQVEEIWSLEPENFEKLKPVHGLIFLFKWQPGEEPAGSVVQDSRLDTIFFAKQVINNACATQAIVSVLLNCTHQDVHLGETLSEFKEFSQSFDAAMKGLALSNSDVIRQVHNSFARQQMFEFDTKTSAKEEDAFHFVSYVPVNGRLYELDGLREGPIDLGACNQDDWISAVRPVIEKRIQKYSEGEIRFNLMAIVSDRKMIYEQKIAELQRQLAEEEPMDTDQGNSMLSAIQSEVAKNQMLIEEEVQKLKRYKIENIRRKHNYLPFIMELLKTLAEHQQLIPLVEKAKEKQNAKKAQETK
# Procedure, shortened: as §1
# [8] = target: USP10 (UniProt Q14694)
# Sequence of USP10 (Q14694 whole entry): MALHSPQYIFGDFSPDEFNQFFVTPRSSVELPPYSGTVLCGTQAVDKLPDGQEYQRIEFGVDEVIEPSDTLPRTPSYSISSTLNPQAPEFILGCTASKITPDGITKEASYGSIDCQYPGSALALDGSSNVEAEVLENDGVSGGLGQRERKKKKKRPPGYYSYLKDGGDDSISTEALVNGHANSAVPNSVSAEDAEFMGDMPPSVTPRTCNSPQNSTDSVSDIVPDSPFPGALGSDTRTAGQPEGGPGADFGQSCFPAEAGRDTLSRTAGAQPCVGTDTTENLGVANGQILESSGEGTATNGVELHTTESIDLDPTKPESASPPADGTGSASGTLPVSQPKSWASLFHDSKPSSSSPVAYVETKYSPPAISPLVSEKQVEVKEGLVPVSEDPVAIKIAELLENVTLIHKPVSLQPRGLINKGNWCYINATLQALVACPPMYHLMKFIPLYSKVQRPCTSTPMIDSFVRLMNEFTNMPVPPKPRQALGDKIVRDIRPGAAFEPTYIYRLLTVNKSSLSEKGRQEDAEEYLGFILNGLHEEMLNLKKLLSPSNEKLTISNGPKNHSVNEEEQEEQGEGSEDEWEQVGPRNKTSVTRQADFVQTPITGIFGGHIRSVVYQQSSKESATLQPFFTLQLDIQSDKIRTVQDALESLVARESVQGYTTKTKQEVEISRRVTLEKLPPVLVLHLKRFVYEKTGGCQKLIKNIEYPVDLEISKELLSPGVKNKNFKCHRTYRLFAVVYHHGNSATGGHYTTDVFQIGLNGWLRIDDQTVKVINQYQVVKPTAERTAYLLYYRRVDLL
# Procedure, shortened: as §1
# [9] = target: T6, USP15 (UniProt Q9Y4E8)
# T6 sequence (whole entry): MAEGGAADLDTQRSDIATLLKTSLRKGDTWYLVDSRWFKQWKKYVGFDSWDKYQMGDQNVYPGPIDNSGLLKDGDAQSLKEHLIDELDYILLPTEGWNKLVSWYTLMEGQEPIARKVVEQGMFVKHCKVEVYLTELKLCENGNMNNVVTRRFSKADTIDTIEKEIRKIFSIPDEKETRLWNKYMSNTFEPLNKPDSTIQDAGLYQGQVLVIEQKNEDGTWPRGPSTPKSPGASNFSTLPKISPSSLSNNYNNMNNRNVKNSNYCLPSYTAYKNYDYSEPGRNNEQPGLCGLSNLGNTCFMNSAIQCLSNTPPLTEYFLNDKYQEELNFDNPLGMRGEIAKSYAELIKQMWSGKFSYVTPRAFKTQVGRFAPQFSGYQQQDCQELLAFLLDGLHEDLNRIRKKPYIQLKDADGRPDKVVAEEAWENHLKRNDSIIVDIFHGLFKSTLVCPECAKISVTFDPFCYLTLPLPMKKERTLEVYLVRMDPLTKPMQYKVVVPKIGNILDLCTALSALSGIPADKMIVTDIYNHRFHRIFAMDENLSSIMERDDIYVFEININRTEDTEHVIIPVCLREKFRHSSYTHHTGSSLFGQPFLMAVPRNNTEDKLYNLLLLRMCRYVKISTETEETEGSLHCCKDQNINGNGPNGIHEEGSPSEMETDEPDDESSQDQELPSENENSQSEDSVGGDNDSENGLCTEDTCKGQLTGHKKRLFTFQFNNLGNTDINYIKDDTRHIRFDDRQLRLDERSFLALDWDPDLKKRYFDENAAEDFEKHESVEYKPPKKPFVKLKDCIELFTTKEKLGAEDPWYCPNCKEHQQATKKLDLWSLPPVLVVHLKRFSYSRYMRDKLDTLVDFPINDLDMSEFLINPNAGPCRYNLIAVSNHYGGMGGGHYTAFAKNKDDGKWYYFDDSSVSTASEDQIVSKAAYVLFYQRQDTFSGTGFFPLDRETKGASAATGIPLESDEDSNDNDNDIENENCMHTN
# Procedure, shortened: as §1
# [10] = target: USP16 (UniProt Q9Y5T5)
# Sequence of USP16 (Q9Y5T5 whole entry, looked up): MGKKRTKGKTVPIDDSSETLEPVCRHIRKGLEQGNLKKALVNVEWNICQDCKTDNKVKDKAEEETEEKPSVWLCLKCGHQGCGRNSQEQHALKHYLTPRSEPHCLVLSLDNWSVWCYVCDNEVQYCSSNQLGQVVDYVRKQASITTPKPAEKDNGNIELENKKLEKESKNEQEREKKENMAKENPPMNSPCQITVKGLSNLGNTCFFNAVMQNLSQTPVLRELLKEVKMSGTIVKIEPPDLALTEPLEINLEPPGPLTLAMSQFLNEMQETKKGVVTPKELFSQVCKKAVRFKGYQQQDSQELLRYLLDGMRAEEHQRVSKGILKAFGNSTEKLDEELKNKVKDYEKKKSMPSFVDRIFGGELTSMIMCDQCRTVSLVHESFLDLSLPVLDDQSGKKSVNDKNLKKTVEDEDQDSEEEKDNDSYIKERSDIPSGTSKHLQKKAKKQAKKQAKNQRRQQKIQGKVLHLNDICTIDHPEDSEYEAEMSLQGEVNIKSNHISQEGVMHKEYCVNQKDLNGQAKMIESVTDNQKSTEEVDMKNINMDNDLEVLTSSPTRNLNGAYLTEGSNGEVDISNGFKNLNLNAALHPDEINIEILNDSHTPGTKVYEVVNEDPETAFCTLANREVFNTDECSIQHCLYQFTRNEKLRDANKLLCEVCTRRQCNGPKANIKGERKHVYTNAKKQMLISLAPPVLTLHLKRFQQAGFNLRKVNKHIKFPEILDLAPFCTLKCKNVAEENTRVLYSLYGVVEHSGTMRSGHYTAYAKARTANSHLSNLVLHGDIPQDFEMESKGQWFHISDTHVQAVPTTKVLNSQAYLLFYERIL
# Procedure, shortened: as §1
smiles,measurement,setting,value
O=C(CCl)Nc1ccc2c(c1)OC(F)(F)O2,log2 ratio of Biotin-Ahx-Ub-VS probe labelling,[1],-0.167
same,log2 ratio of Biotin-Ahx-Ub-VS probe labelling,[2],-0.873
same,log2 ratio of Biotin-Ahx-Ub-VS probe labelling,[3],0.00481
same,log2 ratio of Biotin-Ahx-Ub-VS probe labelling,[4],-0.159
same,log2 ratio of Biotin-Ahx-Ub-VS probe labelling,[5],-1.06 (active)
same,log2 ratio of Biotin-Ahx-Ub-VS probe labelling,[6],0.0771
same,log2 ratio of Biotin-Ahx-Ub-VS probe labelling,[7],-0.471
same,log2 ratio of Biotin-Ahx-Ub-VS probe labelling,[8],-0.126
same,log2 ratio of Biotin-Ahx-Ub-VS probe labelling,[9],-0.192
same,log2 ratio of Biotin-Ahx-Ub-VS probe labelling,[10],0.132

# Reference: the supplement of paper PMC11732987, “Enantioselective OTUD7B fragment discovery through chemoproteomics screening and high-throughput optimisation” (Communications Chemistry, 2025)
